The whole screen tested about 5,500 compounds, of which about 2,000 (36%) were called active. About 18% were inconclusive and are not listed. The list shows a part of the results. Unmarked numbers belong to inactive results. Cut-off read from the data, not from the text of the source: active = normalized growth mostly below about 0.91 (no sharp cut-off); inconclusive = no clear call, values can overlap the other calls; inactive = mostly above about 0.92.
Test: chemical genetic growth profiling, strain panel (AID 1159580);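 note: tested at 20 µM; growth read once vehicle control cultures reached saturation at 30 °C; 1 = growth at the plate median or of vehicle wells; lower values mean less growth of the strain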
Details: growth OD

## CCCCCCCCCCCC[C@H](C(=O)O)[C@@H](C)C(=O)O
S. cerevisiae deletion strains, locus YJR075W, strain HOC1, stronger effect = lower value
  normalized growth: 1.07
S. cerevisiae deletion strains, locus YKL009W, strain mrt4, stronger effect = lower value
  normalized growth: 0.946
S. cerevisiae deletion strains, locus YKL068W, stronger effect = lower value
  normalized growth: 0.996
S. cerevisiae deletion strains, locus YKL085W, strain MDH1 (second series), stronger effect = lower value
  normalized growth: 0.975
S. cerevisiae deletion strains, locus YKL085W, strain MDH1, stronger effect = lower value
  normalized growth: 0.975
S. cerevisiae deletion strains, locus YKL160W, strain elf1, stronger effect = lower value
  normalized growth: 1
S. cerevisiae deletion strains, locus YKL190W, strain CNB1, stronger effect = lower value
  normalized growth: 0.99
S. cerevisiae deletion strains, locus YKR001C, strain vps1, stronger effect = lower value
  normalized growth: 0.982
S. cerevisiae deletion strains, locus YKR026C, strain gcn3, stronger effect = lower value
  normalized growth: 0.965
S. cerevisiae deletion strains, locus YKR091W, strain srl3, stronger effect = lower value
  normalized growth: 0.974
S. cerevisiae deletion strains, locus YLL001W, strain dnm1, stronger effect = lower value
  normalized growth: 1.01
S. cerevisiae deletion strains, locus YLL026W, stronger effect = lower value
  normalized growth: 0.987
S. cerevisiae deletion strains, locus YLL041C, strain sdh2, stronger effect = lower value
  normalized growth: 0.973
S. cerevisiae deletion strains, locus YLR027C, strain aat2, stronger effect = lower value
  normalized growth: 0.992
S. cerevisiae deletion strains, locus YLR039C, strain RIC1, stronger effect = lower value
  normalized growth: 1.04
S. cerevisiae deletion strains, locus YLR058C, strain SHM2, stronger effect = lower value
  normalized growth: 0.994
S. cerevisiae deletion strains, locus YLR102C, strain apc9, stronger effect = lower value
  normalized growth: 1.01
S. cerevisiae deletion strains, locus YLR113W, strain HOG1, stronger effect = lower value
  normalized growth: 0.903
S. cerevisiae deletion strains, locus YLR221C, strain rsa3, stronger effect = lower value
  normalized growth: 1
S. cerevisiae deletion strains, locus YLR258W, strain gsy2, stronger effect = lower value
  normalized growth: 0.979
S. cerevisiae deletion strains, locus YLR262C, strain YPT6 (second series), stronger effect = lower value
  normalized growth: 0.934
S. cerevisiae deletion strains, locus YLR262C, strain YPT6, stronger effect = lower value
  normalized growth: 1.12
S. cerevisiae deletion strains, locus YLR268W, strain sec22, stronger effect = lower value
  normalized growth: 1.02
S. cerevisiae deletion strains, locus YLR320W, strain mms22, stronger effect = lower value
  normalized growth: 1.01
S. cerevisiae deletion strains, locus YLR330W, strain CHS5, stronger effect = lower value
  normalized growth: 0.986
S. cerevisiae deletion strains, locus YLR342W, strain FKS1 (second series), stronger effect = lower value
  normalized growth: 1.02
S. cerevisiae deletion strains, locus YLR342W, strain FKS1, stronger effect = lower value
  normalized growth: 0.986
S. cerevisiae deletion strains, locus YLR357W, strain rsc2, stronger effect = lower value
  normalized growth: 0.994
S. cerevisiae deletion strains, locus YLR370C, strain arc18, stronger effect = lower value
  normalized growth: 0.975
S. cerevisiae deletion strains, locus YLR371W, strain rom2, stronger effect = lower value
  normalized growth: 1.01
S. cerevisiae deletion strains, locus YLR384C, strain iki3, stronger effect = lower value
  normalized growth: 0.974
S. cerevisiae deletion strains, locus YLR418C, strain cdc73, stronger effect = lower value
  normalized growth: 1.02
S. cerevisiae deletion strains, locus YML016C, strain PPZ1, stronger effect = lower value
  normalized growth: 0.982
S. cerevisiae deletion strains, locus YML032C, strain rad52, stronger effect = lower value
  normalized growth: 1.01
S. cerevisiae deletion strains, locus YML120C, strain ndi1, stronger effect = lower value
  normalized growth: 0.991
S. cerevisiae deletion strains, locus YML124C, strain tub3, stronger effect = lower value
  normalized growth: 0.998
S. cerevisiae deletion strains, locus YMR058W, strain fet3, stronger effect = lower value
  normalized growth: 0.998
S. cerevisiae deletion strains, locus YMR078C, strain ctf18, stronger effect = lower value
  normalized growth: 0.995
S. cerevisiae deletion strains, locus YMR125W, strain sto1, stronger effect = lower value
  normalized growth: 0.98
S. cerevisiae deletion strains, locus YMR129W, stronger effect = lower value
  normalized growth: 0.971
S. cerevisiae deletion strains, locus YMR205C, strain PFK2, stronger effect = lower value
  normalized growth: 1
S. cerevisiae deletion strains, locus YMR223W, strain ubp8, stronger effect = lower value
  normalized growth: 1.03
S. cerevisiae deletion strains, locus YMR231W, strain pep5, stronger effect = lower value
  normalized growth: 0.927 (active)
S. cerevisiae deletion strains, locus YMR263W, strain SAP30, stronger effect = lower value
  normalized growth: 0.996
S. cerevisiae deletion strains, locus YMR307W, strain GAS1, stronger effect = lower value
  normalized growth: 1.06
S. cerevisiae deletion strains, locus YNL067W, strain RPL9B, stronger effect = lower value
  normalized growth: 1.01
S. cerevisiae deletion strains, locus YNL071W, strain lat1, stronger effect = lower value
  normalized growth: 0.968
S. cerevisiae deletion strains, locus YNL128W, strain TEP1, stronger effect = lower value
  normalized growth: 1.01
S. cerevisiae deletion strains, locus YNL153C, strain GIM3, stronger effect = lower value
  normalized growth: 0.994
S. cerevisiae deletion strains, locus YNL183C, strain NPR1, stronger effect = lower value
  normalized growth: 0.91
S. cerevisiae deletion strains, locus YNL209W, strain ssb2, stronger effect = lower value
  normalized growth: 0.995
S. cerevisiae deletion strains, locus YNL233W, strain BNI4, stronger effect = lower value
  normalized growth: 1
S. cerevisiae deletion strains, locus YNL248C, strain rpa49, stronger effect = lower value
  normalized growth: 1
S. cerevisiae deletion strains, locus YNL250W, strain rad50, stronger effect = lower value
  normalized growth: 1.02
S. cerevisiae deletion strains, locus YNL271C, strain bni1, stronger effect = lower value
  normalized growth: 1.01
S. cerevisiae deletion strains, locus YNL298W, strain CLA4, stronger effect = lower value
  normalized growth: 0.972
S. cerevisiae deletion strains, locus YNL307C, strain MCK1, stronger effect = lower value
  normalized growth: 1.01
S. cerevisiae deletion strains, locus YNL322C, strain KRE1 (second series), stronger effect = lower value
  normalized growth: 0.968
S. cerevisiae deletion strains, locus YNL322C, strain KRE1, stronger effect = lower value
  normalized growth: 0.989
S. cerevisiae deletion strains, locus YNR049C, strain mso1, stronger effect = lower value
  normalized growth: 0.979
S. cerevisiae deletion strains, locus YNR052C, strain pop2, stronger effect = lower value
  normalized growth: 1.02
S. cerevisiae deletion strains, locus YOL006C, strain TOP1, stronger effect = lower value
  normalized growth: 1.04
S. cerevisiae deletion strains, locus YOL012C, strain htz1
  normalized growth: 1.2
S. cerevisiae deletion strains, locus YOL147C, strain pex11, stronger effect = lower value
  normalized growth: 0.997
S. cerevisiae deletion strains, locus YOR001W, strain rrp6, stronger effect = lower value
  normalized growth: 0.984
S. cerevisiae deletion strains, locus YOR061W, strain CKA2, stronger effect = lower value
  normalized growth: 0.994
S. cerevisiae deletion strains, locus YOR069W, strain VPS5, stronger effect = lower value
  normalized growth: 0.989
S. cerevisiae deletion strains, locus YOR070C, strain gyp1, stronger effect = lower value
  normalized growth: 0.987
S. cerevisiae deletion strains, locus YOR080W, strain dia2, stronger effect = lower value
  normalized growth: 0.962
S. cerevisiae deletion strains, locus YOR083W, strain WHI5, stronger effect = lower value
  normalized growth: 1.01
S. cerevisiae deletion strains, locus YOR106W, strain vam3, stronger effect = lower value
  normalized growth: 1.02
S. cerevisiae deletion strains, locus YOR136W, strain idh2, stronger effect = lower value
  normalized growth: 1.03
S. cerevisiae deletion strains, locus YOR144C, strain elg1, stronger effect = lower value
  normalized growth: 1
S. cerevisiae deletion strains, locus YOR184W, strain ser1, stronger effect = lower value
  normalized growth: 1.04
S. cerevisiae deletion strains, locus YOR231W, strain MKK1, stronger effect = lower value
  normalized growth: 0.963
S. cerevisiae deletion strains, locus YOR265W, strain rbl2, stronger effect = lower value
  normalized growth: 0.985
S. cerevisiae deletion strains, locus YOR270C, strain vph1, stronger effect = lower value
  normalized growth: 1.02
S. cerevisiae deletion strains, locus YOR290C, strain snf2, stronger effect = lower value
  normalized growth: 1
S. cerevisiae deletion strains, locus YOR316C, strain cot1, stronger effect = lower value
  normalized growth: 1.01
S. cerevisiae deletion strains, locus YPL051W, strain arl3, stronger effect = lower value
  normalized growth: 0.983
S. cerevisiae deletion strains, locus YPL055C, strain LGE1, stronger effect = lower value
  normalized growth: 1.03
S. cerevisiae deletion strains, locus YPL078C, strain atp4, stronger effect = lower value
  normalized growth: 0.971
S. cerevisiae deletion strains, locus YPL106C, strain sse1, stronger effect = lower value
  normalized growth: 0.952
S. cerevisiae deletion strains, locus YPL240C, strain hsp82, stronger effect = lower value
  normalized growth: 0.973
S. cerevisiae deletion strains, locus YPL241C, strain CIN2, stronger effect = lower value
  normalized growth: 0.99
S. cerevisiae deletion strains, locus YPL256C, strain CLN2, stronger effect = lower value
  normalized growth: 0.949
S. cerevisiae deletion strains, locus YPR119W, strain clb2, stronger effect = lower value
  normalized growth: 0.986
S. cerevisiae deletion strains, locus YPR141C, strain kar3, stronger effect = lower value
  normalized growth: 1.03
S. cerevisiae deletion strains, locus YPR163C, strain tif3, stronger effect = lower value
  normalized growth: 1.02
S. cerevisiae deletion strains, locus YPR167C, strain met16, stronger effect = lower value
  normalized growth: 1.01
S. cerevisiae deletion strains, strain wtn01, stronger effect = lower value
  normalized growth: 1.01
S. cerevisiae strains, strain wild type, stronger effect = lower value
  normalized growth: 0.992

From PubChem BioAssay AID1159580 (chemical genetic matrix, 2015)
